# Assay results published in PubChem BioAssay.
# Experiment: MRP1 drug-resistance reversers in H69AR cells – cell-based, doxorubicin co-treatment, pilot screen (AID 601)
# Settings: H69AR cells + 2 uM doxorubicin, CellTiter-Glo, 72 h; measured here: viability with 2 uM doxorubicin; at 10 µM; stronger effect = lower value
row,SMILES,viability
1,CCCCC(=O)NCCc1cc2c(C)ccc(C)c2[nH]c1=O,83.4%
2,CN1CCN(C2=C(Cl)C(=O)N(c3cccc(Cl)c3)C2=O)CC1,80.5%
3,Cc1ccc(Cn2c(=O)c3ccccc3n3c(CCC(=O)O)nnc23)cc1,91.9%
4,COc1cc(/C=N/n2cnnc2)ccc1OCC(=O)N1CCOCC1,99.6%
5,CCC(C)C(=O)Nc1nc2c(s1)C(=O)CC(C)(C)C2 (stereo not given),88.3%
6,O=C(C(Cc1ccccc1)n1cccc1)N1CCCCCC1 (stereo not given),84.4%
7,Cc1ccc(NC(=O)c2cc(-c3ccc(C)o3)nc3ccccc23)nc1,5.45%
8,Cc1cccc(-n2ncc3c(NCCCn4ccnc4)ncnc32)c1,84.9%
9,Cc1ccc(CNC(=O)C2CCCN(S(=O)(=O)c3cnc[nH]3)C2)cc1 (stereo not given),92.3%
10,CCCN1CCN(CCCNC(=O)Cn2ncc3c4ccccc4n(C)c3c2=O)CC1,96.8%
11,CN(C)c1cc(NC(=O)CN2CCOCC2)c2ccccc2n1,85%
12,CN(C)S(=O)(=O)c1ccc2c(c1)c(=O)c(C(=O)NCCCN1CCCCCC1)cn2C,106%
13,CC(C)c1ccc(C(O)c2cnc(C(C)C)n2C)cc1 (stereo not given),81.6%
14,CCN(CC)C(=O)c1ccc(CS(=O)(=O)c2ccc(OC)cc2)o1,88.7%
15,COc1ccc2c(c1)CCc1cc(C(=O)N3CCN(c4ccc(N5CCOCC5)nn4)CC3)sc1-2,75.1%
16,COc1ccc(-c2[nH]c(-c3cccc(OC)c3)nc2SCC(=O)NCc2ccco2)cc1,73.4%
17,CCSc1nnc(N2C(=O)CC(c3ccsc3)C3=C2CC(C)(C)CC3=O)s1 (stereo not given),104%
18,CC1=C(C(=O)Nc2cccnc2)C(c2ccc(C(C)C)cc2)n2ncnc2N1 (stereo not given),71.1%
19,CCCCN=CC1=C(O)C(C(=O)OC)C(C)(C)CC1=O (stereo not given),86.9%
20,O=C1c2ccccc2C(Nc2cccnc2)N1Cc1ccccc1Cl (stereo not given),102%

row,SMILES,viability
1,CC(=O)NC(CCS(C)(=O)=O)C(=O)Nc1cccc(C)c1 (stereo not given),92.7%
2,Cc1ccc(N2CCN(S(=O)(=O)N(C)C)CC2)c(C)c1,93.1%
3,CCOc1ccc(NC(=O)CCN2CCN(c3ccccc3)CC2)cc1,78.5%
4,CCOC(=O)C1=C(C)Nc2nnnn2C1c1ccc(OC)c(Br)c1 (stereo not given),97.8%
5,CC(C)c1nnc(NC(=O)Cc2cccs2)s1,90.6%
6,Cc1ccnc(NC(=O)C2CCC(CNc3c(N4CCCC4)c(=O)c3=O)CC2)c1 (stereo not given),89%
7,CCN(CCCNS(=O)(=O)c1ccc2c(c1)oc(=O)n2C)c1cccc(C)c1,84.5%
8,O=C(NCC1CCCO1)C1CCN(S(=O)(=O)c2cccc3cccnc23)CC1 (stereo not given),94%
9,CCn1c(C(=O)N2CCC(C(=O)N3CCN(c4ccccn4)CC3)CC2)cc2sccc21,54.2%
10,O=C(O)COc1ccc(S(=O)(=O)NCCc2ccccc2)cc1,78.8%
11,CCOC(=O)N1CCN(C(=O)c2ccc(CS(=O)(=O)c3c(Cl)cccc3Cl)o2)CC1,101%
12,CNC(=O)c1ccsc1NC(=O)c1ccccc1,84.5%
13,CSc1nc2ccccc2c(=O)n1N,93.1%
14,CCN1CCN(C(c2cccs2)C(C)NC(=O)c2ccccc2)CC1 (stereo not given),81.3%
15,CC(Sc1nc(-c2ccccc2)cc(C(F)(F)F)n1)C(=O)N1CCCC1 (stereo not given),97.3%
16,CCOc1cccc(-c2nnc3n2N=C(c2cc(OC)ccc2OC)CS3)c1,74.2%
17,COc1cc(NC(=O)C2CCCN2S(=O)(=O)c2cccc3cccnc23)cc(OC)c1OC (stereo not given),88.3%
18,CCOC(=O)c1ccc(-n2c(C)nc3c(cnn3-c3ccccc3C)c2=O)cc1,102%
19,O=C(Nc1c(C(=O)NCc2ccco2)cnn1-c1ccccc1)c1ccc(F)cc1,92.6%
20,O=C(NCCC1=CCCCC1)C1CCN(S(=O)(=O)c2cccc3cccnc23)CC1,98.2%
